Assay results reported in PubChem BioAssay AID1159580 (chemical genetic matrix, 2015).
Values joined by “and” are separate entries in the source; they are usually repeats but may differ in a detail not shown here. Identical values can stand only once. The campaign covered roughly 5,500 compounds. About 2,000 (36%) were called active. Inconclusive results (about 18%) are left out. No stated cut-off is given here; in the data, active means normalized growth mostly below about 0.91 (no sharp cut-off); inconclusive means no clear call, values can overlap the other calls; inactive means mostly above about 0.92. The list shows a part of the results.

Assay: chemical genetic growth profiling, strain panel (AID 1159580);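 further: tested at 20 µM; growth read once vehicle control cultures reached saturation at 30 °C; 1 = growth at the plate median or of vehicle wells; lower values mean less growth of the strain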
Details: S. cerevisiae deletion strains, growth OD

Measured: normalized growth

CC(=O)O[C@@H]1CC2C(C)(C)[C@H](O)CC[C@]2(C)C2CC[C@@]3(C)[C@H](c4ccoc4)OC(=O)C4OC43[C@@]21C (stereo partly specified)
inactive: locus YAL021C, strain ccr4, active compounds read low 0.991 | locus YAL026C, strain drs2, active compounds read low 1.03 | locus YAL030W, strain snc1, active compounds read low 1.01 | locus YBL061C, strain skt5, active compounds read low 1.01 | locus YBR009C, strain hhf1, active compounds read low 1.04 | locus YBR021W, strain FUR4, active compounds read low 0.974 | locus YBR023C, strain chs3, active compounds read low 1.02 | locus YBR171W, strain sec66, active compounds read low 1.02 | locus YBR229C, strain ROT2, active compounds read low 0.957 | locus YBR231C, strain swc5, active compounds read low 1.02 | locus YBR279W, strain paf1, active compounds read low 1.01 | locus YCL011C, strain gbp2, active compounds read low 1.01 | locus YCL016C, strain dcc1, active compounds read low 1.02 | locus YCL029C, strain bik1, active compounds read low 0.993 | locus YCL061C, strain MRC1, active compounds read low 1.02 | locus YCL069W, strain vba3, active compounds read low 1 | locus YCR088W, strain abp1, active compounds read low 1.01 | locus YDL005C, strain med2, active compounds read low 1.02 | locus YDL035C, strain GPR1, active compounds read low 0.984 | locus YDL040C, strain nat1, active compounds read low 1 | locus YDL074C, strain BRE1, active compounds read low 1 | locus YDL101C, strain DUN1, active compounds read low 0.998 | locus YDL134C, strain PPH21, active compounds read low 1.03 | locus YDL185W, strain tfp1, active compounds read low 0.97 | locus YDL192W, strain arf1, active compounds read low 0.999 | locus YDR001C, strain nth1, active compounds read low 1.01 | locus YDR069C, strain doa4, active compounds read low 1.04 | locus YDR101C, strain arx1, active compounds read low 0.967 | locus YDR137W, strain rgp1, active compounds read low 1.02 | locus YDR159W, strain sac3, active compounds read low 1.05 | locus YDR162C, strain NBP2, active compounds read low 0.999 | locus YDR195W, strain ref2 1.03 | locus YDR297W, strain sur2, active compounds read low 1.01 | locus YDR318W, strain mcm21, active compounds read low 0.996 | locus YDR334W, strain swr1, active compounds read low 1.01 | locus YDR335W, strain msn5, active compounds read low 1.03 | locus YDR388W, active compounds read low 1 | locus YDR392W, strain spt3, active compounds read low 0.834 | locus YDR502C, strain sam2, active compounds read low 1.01 | locus YEL003W, strain gim4, active compounds read low 1.03 | locus YEL037C, strain rad23, active compounds read low 1.01 | locus YEL061C, strain CIN8 (second series), active compounds read low 1.02 | locus YER015W, strain faa2, active compounds read low 1.01 | locus YER016W, strain bim1, active compounds read low 1.02 | locus YER110C, active compounds read low 0.98 | locus YER111C, strain swi4, active compounds read low 1.02 | locus YER155C, strain BEM2 (second series), active compounds read low 1.03 | locus YER155C, strain BEM2, active compounds read low 1.01 | locus YER167W, strain BCK2, active compounds read low 0.996 | locus YFR010W, strain ubp6, active compounds read low 1.04 | locus YGL078C, strain dbp3, active compounds read low 1.01 | locus YGL086W, strain mad1, active compounds read low 0.984 | locus YGL167C, strain pmr1, active compounds read low 1.01 | locus YGL173C, strain kem1, active compounds read low 1.01 | locus YGL227W, strain vid30, active compounds read low 1.02 | locus YGL240W, strain doc1, active compounds read low 1.04 | locus YGL248W, strain PDE1, active compounds read low 1.01 | locus YGL253W, strain hxk2, active compounds read low 0.997 | locus YGR135W, strain pre9, active compounds read low 1.05 | locus YGR252W, strain gcn5, active compounds read low 1.04 | locus YHR013C, strain ard1, active compounds read low 1.02 | locus YHR027C, strain rpn1, active compounds read low 1.01 | locus YHR030C, strain SLT2, active compounds read low 1.07 | locus YHR079C, strain IRE1 (second series), active compounds read low 0.983 | locus YHR079C, strain IRE1, active compounds read low 1.05 | locus YHR094C, strain hxt1, active compounds read low 0.989 | locus YHR129C, strain ARP1, active compounds read low 1.01 | locus YHR142W, strain chs7, active compounds read low 0.939 | locus YHR200W, strain rpn10, active compounds read low 0.996 | locus YIL066C, strain RNR3, active compounds read low 0.973 | locus YIL073C, strain SPO22, active compounds read low 0.958 | locus YIL125W, strain kgd1, active compounds read low 0.962 | locus YIR030C, strain dcg1, active compounds read low 0.988 | locus YJL092W, strain hpr5, active compounds read low 1.02 | locus YJL095W, strain BCK1 (second series), active compounds read low 1.02 | locus YJL095W, strain BCK1, active compounds read low 1.06 and 1.08 | locus YJL115W, strain asf1, active compounds read low 1.02 | locus YJL129C, strain trk1, active compounds read low 1 | locus YJL134W, strain LCB3, active compounds read low 0.991 | locus YJL154C, strain vps35, active compounds read low 0.999 | locus YJL164C, strain tpk1, active compounds read low 1.02 | locus YJL166W, strain qcr8, active compounds read low 1.02 | locus YJL168C, strain set2, active compounds read low 0.996 | locus YJL187C, strain SWE1 (second series), active compounds read low 1.02 | locus YJL187C, strain SWE1, active compounds read low 1.01 | locus YJR043C, strain POL32, active compounds read low 0.977
